The list is a sample of the results.
aSyn UTR act – Activators via SNCA 5'UTR binding, MLPCN; alpha-synuclein 5'UTR reporter, activators screen; activity score, % (tested at 7.5 µM), hits read low; 7.1% of 300,000 active; in the data active = activity score below about -60%
Hits are given with their value; – = inactive.

SMILES	aSyn UTR act
COc1ccc(-n2nc3c(c2NC(=O)COc2ccccc2)CS(=O)(=O)C3)cc1	-75.9
O=C(/C=C/c1ccc2c(c1)OCO2)Nc1nc(-c2ccc(F)cc2)cs1	-61.9
C/C(=N\NC(=O)c1ccc(Cn2cc(Br)cn2)o1)c1ccc(NC(=O)c2ccoc2C)cc1	-76.7
O=C(NC(=S)Nc1ccccc1O)c1ccc(Cl)cc1Cl	-106
CN(N=Nc1cccc([N+](=O)[O-])c1)c1cccc([N+](=O)[O-])c1	-82
COc1ccc2oc(C(=O)NCCC(C)C)c(C)c2c1	-143
O=C(Nc1ccc(-c2nc3cc(Cl)ccc3o2)cc1)C1CCCO1 (stereo unspecified)	-81.0
Cc1cc(C(=O)N/N=C2\CCCc3ccccc32)c(C)o1	-126.1
O=c1oc2ccccc2c2oc3cc(O)c(O)cc3c12	-83
CC1CCCC(C)N1/N=C/C=C/c1ccccc1[N+](=O)[O-] (stereo unspecified)	-133
Cc1cccc(-c2cnn(-c3ccccc3)c2N)c1	-128.6
CCOc1ccc(NC2=C(Cl)C(=O)N(C3CCCCC3)C2=O)cc1	-102
CC1CCN(C(=O)c2ccc3ccccc3c2)CC1	-152
Cc1ccc(CNc2ccc3c(c2)ncn3C(C)(C)C)cc1	-97.4
O=C(Nc1ccc2[nH]ccc2c1)c1cccs1	-105.2
CCCOC(=O)Nc1ccc(N2CCCCC2)cc1	-67
Cc1csc(SCc2nnc(-c3ccc(Cl)cc3)o2)n1	-173
O=C(/C=C/NCc1cccnc1)c1ccc(Br)cc1	-66.4
Cc1oc(C(C)(C)C)cc1C(=O)Nc1cccc(C(=O)O)c1	-114
COc1ccc(-n2c(SC(C)C(=O)Nc3ncc(Cl)cc3Cl)nc3ccccc32)cc1 (stereo unspecified)	–
O=C(Nc1ccc(F)cc1F)c1csc(-c2ccccc2)n1	-95.3
COc1cccc(C(=O)Nc2ccc(F)c(F)c2F)c1	-170
COc1ccc2c(c1)CC/C(=C/c1ccccn1)C2=O	-81
O=[N+]([O-])c1cccc(N/N=C/c2ccc(N3CCOCC3)cc2)c1	-225
O=C(Nc1ccc(N2CCOCC2)c(Cl)c1)c1ccccc1Cl	-66.0
SMILES	aSyn UTR act
COCCn1c(C)cc(C(=O)COC(=O)c2cccc(O)c2)c1C	–
Nc1ccccc1C(=O)N/N=C1\C2CN3CCN(C2)CC1(c1ccccc1)C3	-92
COc1ccccc1/C=C/c1nc(C#N)c(N(C)C)o1	-196
Cc1cccc(NC(=O)Cn2c(/C=C/c3ccccc3)nc3ccccc32)c1	-123.3
CC(=O)N(C1=C(N)C(=O)c2ccccc2C1=O)c1ccccc1	–
COc1cccc2sc3ccc(C#Cc4ccc(N)cc4)cc3c(=O)c12	-111
Cc1nn(-c2ccccc2)c(C)c1/C=N/NC(=O)c1cc(-c2ccccc2)n[nH]1	–
CCOC(=O)c1cc(-c2ccccc2)sc1NC(=O)COC(=O)c1cccc(S(N)(=O)=O)c1	–
C/C(=N\OC(=O)c1ccc(Cl)cc1)c1sc(-c2ccccc2)nc1C	-124
CCCCOC(=O)CSc1nc2c(cc1C#N)C(=O)CC(C)(C)C2	-133
Fc1ccc(C[n+]2csc3ccccc32)cc1	-109
CN(C(=O)Nc1cnc2ccccc2c1)c1ccccc1	-88.7
CCOc1ccccc1NC(=O)c1cc2ccccc2oc1=O	-95
COc1ccc(Nc2ccc(OC)cc2)cc1	-104.6
Cc1cccn2cc(CNc3ccccc3)nc12	-73.5
CN(C)Cc1c(C(=O)N/N=C/c2ccccc2OCc2c(F)cccc2Cl)nnn1-c1nonc1N	-71.7
CC(=O)Nc1sc(C)c(C)c1C(=O)OCCOc1ccccc1	-129.5
O=C(Nc1nc2ccccc2s1)C1CCN(S(=O)(=O)c2cc([N+](=O)[O-])ccc2Cl)CC1	-81
O=C(CSc1nnc2ccccn12)Nc1ncc(Cl)cc1Cl	-78
Cc1nn(C)c(C)c1CNC(=O)Nc1ccc(Cl)cc1	-88.7
O=C(CSc1ccccc1)Nc1ccc(N2CCOCC2)c(F)c1	-99
O=C(c1cc(-c2ccc(Br)cc2)on1)N1CCCC1	-109.4
Cc1nc(NCCOc2ccccc2)sc1C(=O)Nc1ccccc1	-87.9
Cc1ccc(C(=O)NCCOc2ccc(Cl)cc2)cc1	-88
CCC(=O)NC(=S)Nc1ccc(-c2nc3ccc(C)cc3s2)cc1	-238.4
SMILES	aSyn UTR act
COc1ccc(NC(C)C(=O)N/N=C/c2ccccc2OCc2ccc(Br)cc2)cc1 (stereo unspecified)	-77.3
Cc1cc(NC(=O)c2ccc(-c3ccccc3F)o2)no1	-125
COC(=O)c1oc2ccc(OC)cc2c1N	-76
O=C(N/N=C/C(Br)=C/c1ccccc1)c1cccs1	-366
O=C(NC1CCCC1)c1cc(-c2cccs2)on1	-342.7
CC(C)c1ccc(CNc2ncc(Br)cn2)cc1	-153
COc1cccc(C(=O)Nc2ccc(F)cc2F)c1	-114
O=C(NCc1cccnc1)Nc1ccc(Cl)c(Cl)c1	-109.9
O=C(NC1CCCC1)c1cc(-c2ccc(Cl)cc2Cl)on1	-121.7
O=[N+]([O-])c1ccc(-c2nc(C(Cl)Cl)c3ccccc3n2)cc1	–
N#Cc1c(N)nc(N)nc1Nc1ccc(Br)cc1	-63.9
CCCCC(=O)NC(c1ccccc1Cl)c1ccc2cccnc2c1O (stereo unspecified)	–
OCCN(Cc1ccccc1)CC(O)COc1ccc(-c2ccccc2)cc1 (stereo unspecified)	-96
CC(C)CCNC(=O)c1ccc(-c2ccccc2)cc1	-106.8
O=C(Cc1c[nH]c2ccccc12)N1CCc2ccccc21	-63
CS(=O)(=O)Nc1ccc(OCc2ccccc2)cc1	-167.9
Cn1cccc1-c1nc2ccc(NC(=O)c3ccco3)cc2[nH]1	-132
Cc1cc(C)n(-c2nc(-c3cccc(Cl)c3)cs2)n1	-102
CCOC(=O)c1ccc(NC(=O)Nc2ccc(F)cc2)cc1	-106
O=C(O)c1ccc(N/N=C/c2c[nH]c3ccccc23)cc1	–
Cc1occc1C(=O)N/N=C/c1c[nH]c2ccccc12	-135.3
Cc1nc(NC(=O)/C=C/c2ccco2)sc1C	-199
O=C(Nc1ccccn1)c1cccs1	-113
COC(=O)c1ccc(-c2ccc(F)cc2)nc1C	-192
O=[N+]([O-])c1ccc(NNC(=S)Nc2ccccc2)cc1	-122.0
SMILES	aSyn UTR act
COc1ccccc1CNS(=O)(=O)c1ccc(-c2cc(C)no2)cc1	–
COc1ccc2nc(NC(=O)c3ccc([N+](=O)[O-])o3)sc2c1	-161
Cc1nn(C)cc1C(=O)NNC(=S)Nc1ccccc1	-110.3
O=C(CCC(=O)c1cccs1)c1cccs1	-69
CCCCCc1ccc(-c2cn(Cc3ccc(C)cc3)nn2)cc1	-99.5
CN(C)c1ccc(/C=C/c2cc[n+]([O-])cc2)cc1	-114.4
O=C(C1COc2ccccc2O1)N1CCc2ccccc21 (stereo unspecified)	-106
CC1CCN(C(=O)c2cc3ccccc3o2)CC1	-131
C=CCOc1cccc(CNc2cccc(C(=O)O)c2)c1	-76.6
COCCN(C(=O)COC(=O)/C=C/c1ccccc1Cl)c1c(N)n(Cc2ccccc2)c(=O)[nH]c1=O	-91.9
O=C(N/N=C/c1cccs1)c1ccc2ccccc2c1	-239.8
Cc1cccc(/C(N)=N/OC(=O)c2ccoc2C)c1	-116
COc1ccc(/C=N/Nc2cc(C)nc3ccc(Br)cc23)cc1	–
CC1CCCC(C)N1C(=O)c1cc(-c2cccs2)on1 (stereo unspecified)	-137.0
CC(C)(C)c1cc(NCCCn2ccnc2)n2ncc(-c3ccccc3)c2n1	-149
O=C(OCc1csc(-c2ccccc2)n1)c1ccccc1O	-148.7
O=C1C(Nc2ccccc2)=C(NS(=O)(=O)c2ccccc2)C(=O)c2ccccc21	-75
COc1ccc(-c2cn3cccc(C)c3n2)cc1F	-149
COc1ccc(C(=O)C(OC(=O)c2ccccc2)c2ccccc2)cc1 (stereo unspecified)	-169.0
